Laboratory results taken from PubChem BioAssay (EPA / NIEHS).
Several values for one entry are separate records, joined by “and”; a condition that tells them apart may be missing. Identical values can stand only once. Records with an inconclusive call do not appear. Some structures have more than one record in an assay (separate samples or runs), and their calls can disagree. Activity calls are given as the source filed them. How the source made its calls, unless noted: active means hit-call score of the fitted dose curve at least 0.9, where 1 is the maximum; inactive means score below 0.9.

What was measured:
[1] = read-out: Transforming Growth Factor (TGFA), TGFA (gene 7039); experiment: LTEA_HepaRG_TGFA: Life Technologies and Expression Analysis (LTEA) Assay for Transforming Growth Factor (TGFA) using HepaRG (AID 2283532); details: mRNA level, 48 h; actives raise or lower the signal
Method in brief: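 qRT-PCR read-out of TGFA transcript, normalized to three housekeeping genes, fitted bidirectionally against 0.5% DMSO baseline. Human HepaRG cultures received chemicals for 48 h at eight half-log concentrations, top 100 uM.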

[2] = read-out: Transforming Growth Factor (TGFB1), TGFB1 (gene 7040); experiment: LTEA_HepaRG_TGFB1: Life Technologies and Expression Analysis (LTEA) Assay for Transforming Growth Factor (TGFB1) Transporter using HepaRG (AID 2283533); details: mRNA level, 48 h; actives raise or lower the signal
Method in brief: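 TGFB1 transcript measured by qRT-PCR with normalisation to three housekeeping genes (ACTB, GAPDH, POLR2A); human HepaRG line treated in duplicate for 48 hr with an 8-point series topping at 100 uM, 0.5% DMSO vehicle, bidirectionally fitted.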

TIMP1, TIMP1 (gene 7076) = experiment: LTEA_HepaRG_TIMP1: Life Technologies and Expression Analysis (LTEA) Assay for TIMP1 using HepaRG (AID 2283534); details: mRNA level, 48 h; actives raise or lower the signal
Method in brief: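 Bidirectional change in TIMP1 transcript versus 0.5% DMSO, measured by TaqMan qRT-PCR with three housekeeping genes for normalization. HepaRG human liver cells dosed 48 h in duplicate, top concentration 100 uM with half-log dilutions.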

[3] = read-out: Tumor necrosis factor receptor 1 (TNFRSF1A), TNFRSF1A (gene 7132); experiment: LTEA_HepaRG_TNFRSF1A: Life Technologies and Expression Analysis (LTEA) Assay for Tumor necrosis factor receptor 1 (TNFRSF1A) using HepaRG (AID 2283535); details: mRNA level, 48 h; actives raise or lower the signal
Method in brief: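 mRNA measured by qRT-PCR (TaqMan, Fluidigm arrays) against ACTB/GAPDH/POLR2A housekeepers after 48 h chemical exposure of HepaRG cells. Top concentration 100 uM, half-log 8-point series, duplicates; vehicle 0.5% DMSO, both fit directions.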

[4] = read-out: Cellular tumor antigen p53 (Homo sapiens) (UniProt P04637); experiment: LTEA_HepaRG_TP53: Life Technologies and Expression Analysis (LTEA) Assay for Tumor Protein P53 (TP53) using HepaRG (AID 2283537); details: mRNA level, 48 h; actives raise or lower the signal
Method in brief: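 Differentiated HepaRG cells in serum-free induction medium exposed 48 h in duplicate to 8 half-log concentrations, top 100 uM, 0.5% DMSO. TP53 mRNA by TaqMan qRT-PCR (Fluidigm), normalized to ACTB, GAPDH, POLR2A; fitted bidirectionally versus DMSO.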

[5] = read-out: UDP glucuronosyltransferase (UGT1A1), UGT1A1 (gene 54658); experiment: LTEA_HepaRG_UGT1A1: Life Technologies and Expression Analysis (LTEA) Assay for UDP glucuronosyltransferase (UGT1A1) using HepaRG (AID 2283538); details: mRNA level, 48 h; actives raise or lower the signal
Method in brief: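 HepaRG, 48 h chemical exposure (top 100 uM, half-log 8-pt, 0.5% DMSO vehicle), duplicate wells; qRT-PCR (TaqMan, Fluidigm array) for UGT1A1 mRNA, housekeeping-normalized; bidirectional curve fit vs DMSO baseline.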

[6] = read-out: UDP glucuronosyltransferase (UGT1A6), UGT1A6 (gene 54578); experiment: LTEA_HepaRG_UGT1A6: Life Technologies and Expression Analysis (LTEA) Assay for UDP glucuronosyltransferase (UGT1A6) using HepaRG (AID 2283539); details: mRNA level, 48 h; actives raise or lower the signal
Method in brief: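 Expression was quantified by TaqMan qRT-PCR on Fluidigm arrays with ACTB/GAPDH/POLR2A normalization and bidirectional fitting against 0.5% DMSO. HepaRG cells (~100,000/well) were treated in duplicate for 48 h at eight half-log concentrations up to 100 uM in serum-free induction medium.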

[7] = read-out: X-box binding protein 1 (XBP1), XBP1 (gene 7494); experiment: LTEA_HepaRG_XBP1: Life Technologies and Expression Analysis (LTEA) Assay for X-box binding protein 1 (XBP1) using HepaRG (AID 2283540); details: mRNA level, 48 h; actives raise or lower the signal
Method in brief: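 XBP1 transcript by qRT-PCR (housekeeping-normalized: ACTB, GAPDH, POLR2A) after 48 h chemical treatment of HepaRG cells, 8-point half-log series topping at 100 uM, vehicle 0.5% DMSO. Gain and loss of signal fitted relative to DMSO.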

[8] = TOX21_p53_BLA_p2_viability: Viability Assessment in the Tox21 HCT-116 p53 Agonism Beta-lactamase Assay, Phase 2 (AID 2283591; active means hit-call score of the fitted dose curve at least 0.9, where 1 is the maximum;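 further: compound exposure lasted 16 h at 37 °C; actives lower the ATP signal meaning cytotoxicity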)
Method in brief: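 HCT116 p53-bla cells, 4000/well, dosed after 5 h plating (217-fold dilution of DMSO stocks) and incubated 16 h at 37C. Viability taken as cellular ATP by CellTiter-Glo luminescence after 30 min RT; signal loss marks cytotoxicity.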

[9] = ATG_XTT_Cytotoxicity: Cytotoxicity Assessment in the Attagene TRANS-FACTORIAL HepG2 Assay (AID 2283584; active means hit-call score of the fitted dose curve at least 0.9, where 1 is the maximum;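 on AC50: cells exposed to compound for 24 h before reading; active means loss of viability signal versus DMSO baseline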)
Method in brief: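 Viability endpoint from XTT after 24 h chemical exposure of reporter-transfected human HepG2 liver cells; signal loss fitted relative to DMSO negative control.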

Measured: AC50

Chain of Cellular tumor antigen p53 (Homo sapiens) (P04637 whole entry, looked up): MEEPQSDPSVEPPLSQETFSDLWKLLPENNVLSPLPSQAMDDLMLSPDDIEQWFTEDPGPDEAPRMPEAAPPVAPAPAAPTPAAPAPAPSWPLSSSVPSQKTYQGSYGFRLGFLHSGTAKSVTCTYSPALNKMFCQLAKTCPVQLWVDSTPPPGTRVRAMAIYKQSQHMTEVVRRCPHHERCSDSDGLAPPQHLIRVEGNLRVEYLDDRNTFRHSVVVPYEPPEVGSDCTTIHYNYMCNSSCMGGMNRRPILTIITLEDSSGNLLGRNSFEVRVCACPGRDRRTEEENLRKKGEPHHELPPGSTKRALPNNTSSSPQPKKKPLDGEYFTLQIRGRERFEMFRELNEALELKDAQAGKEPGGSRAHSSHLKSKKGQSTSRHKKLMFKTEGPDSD

CC(C)(c1ccccc1)c1ccc(O)c(C(C)(C)c2ccccc2)c1
active: [5] 12.2 µM | [8] 11.4 µM and 20.3 µM
not listed: [9]
inactive: all other assays above

CCOP(=O)(CN(CCO)CCO)OCC
inactive: [9]

CCC(=O)C(CC(C)N(C)C)(c1ccccc1)c1ccccc1 (centres undefined)
not listed: [8]
inactive: all other assays above

C[C@]12CCC(=O)C[C@@H]1CC[C@@H]1[C@@H]2CC[C@]2(C)[C@@H](O)CC[C@@H]12
inactive: all assays above

CC(=O)[O][Hg][c]1ccccc1
active: [1] 23 µM | [2] 23 µM | TIMP1, TIMP1 (gene 7076) 83.7 µM | [3] 27.6 µM | [4] 0.193 µM | [5] 32.5 µM | [6] 18.4 µM | [7] 11.6 µM | [9] 8.24 µM | [8] 2.74 µM and 2.65 µM and 3.55 µM

ClC(Cl)=C(Cl)C(Cl)=C(Cl)Cl
inactive: [9]

O=C(O)C(Cl)(Cl)Cl
inactive: [1] | [2] | TIMP1, TIMP1 (gene 7076) | [3] | [4] | [5] | [6] | [7] | [9] | [8]
active: [6] 9.92 µM

C=CC(=O)OCCCCCC(C)C
not listed: [9]
inactive: all other assays above

O=C1C2(Cl)C3(Cl)C4(Cl)C(Cl)(Cl)C5(Cl)C3(Cl)C1(Cl)C5(Cl)C24Cl (centres undefined)
active: [2] 92.5 µM | TIMP1, TIMP1 (gene 7076) 93.4 µM | [4] 22.6 µM | [5] 15.8 µM | [6] 94.7 µM | [7] 92.4 µM | [9] 31.8 µM and 35.1 µM | [8] 73.9 µM and 73.7 µM
inactive: [1] | [3] | [9]

O=C(O)C(F)(F)C(F)(F)C(F)(F)C(F)(F)C(F)(F)C(F)(F)C(F)(F)C(F)(F)C(F)(F)C(F)(F)F
active: [5] 31 µM
not listed: [6] | [8]
inactive: all other assays above

CCC(C)(C)c1ccc(O)c(C(C)(C)CC)c1
active: [8] 46.1 µM and 45.7 µM
inactive: all other assays above

CC(C)(C)c1cc(O)ccc1O
inactive: all assays above

CCCCCCCCc1ccc(O)cc1
active: [4] 0.418 µM | [5] 70.1 µM
inactive: all other assays above

CC12CC1(C)C(=O)N(c1cc(Cl)cc(Cl)c1)C2=O (centres undefined)
active: [5] 10.5 µM
inactive: all other assays above

C=C(C)C(=O)[O][Sn]([CH2]CCC)([CH2]CCC)[CH2]CCC
inactive: TIMP1, TIMP1 (gene 7076) | [3] | [4] | [7]
active: [1] 2.42 µM | [2] 2.44 µM | [5] 9.35 µM | [6] 2.63 µM | [9] 2.32 µM | [8] 1.88 µM

CCC(=O)c1ccccc1
inactive: [9] | [8]

O=[N+]([O-])c1c(Cl)c(Cl)cc(Cl)c1Cl
inactive: [9] | [8]

CCCCC(CC)CO[N+](=O)[O-] (centres undefined)
inactive: [9] | [8]

CCOC(=O)Nc1cccc(OC(=O)Nc2ccccc2)c1
inactive: [9] | [8]

BrCCBr
inactive: [9] | [8]

Nc1cccc(Cl)c1
inactive: [9] | [8]

Cl/C=C\C[N+]12CN3CN(CN(C3)C1)C2
inactive: [9] | [8]

CCCCCCCCSC(=O)Oc1cc(Cl)nnc1-c1ccccc1
inactive: [9] | [8]

CCCCOCCOC(C)=O
inactive: [9] | [8]

CN(C)P(=O)(N(C)C)N(C)C
inactive: [9] | [8]

CC(Br)C(=O)O (centres undefined)
inactive: [9] | [8]

ClCc1ccccn1
inactive: [9] | [8]

CC(=O)c1cc(C(C)(C)C)cc2c1CCC2(C)C
inactive: [9] | [8]

Cc1cc(=O)[nH]o1
inactive: [9] | [8]

COc1cc2c(cc1OC)[C@@]13CCN4CC5=CCO[C@H]6CC(=O)N2[C@H]1[C@H]6[C@H]5C[C@H]43
inactive: [9] | [8]

C1CCC(NC2CCCCC2)CC1
inactive: [9] | [8]

C=CC#N
inactive: [9] | [8]

COc1cccc(C=O)c1
inactive: [9] | [8]

COP(=O)(OC)OC
inactive: [9] | [8]

Nc1ccc(-c2ccc(N)c(Cl)c2)cc1Cl
inactive: [9] | [8]

O=C/C=C/c1ccccc1
inactive: [9] | [8]

C(=NC1CCCCC1)=NC1CCCCC1
inactive: [9] | [8]

COc1ccc(C=O)cc1OC
inactive: [9] | [8]

[O-][Cl+2]([O-])O
inactive: [9]

Clc1ccc(COC(Cn2ccnc2)c2ccc(Cl)cc2Cl)cc1 (centres undefined)
inactive: [9]
active: [8] 64.8 µM and 73 µM and 33.7 µM

O=P(O)(O)CN(CP(=O)(O)O)CP(=O)(O)O
inactive: [9] | [8]

O=S(=O)(c1ccc(Cl)cc1)c1ccc(Cl)cc1
inactive: [9] | [8]

O=C(CCl)CCl
inactive: [9] | [8]
